In all, about 59,000 compounds went through this assay and about 540 (0.92%) were called active. Inconclusive results (about 33%) are left out. Cut-off read from the data, not from the text of the source: active = max fluorescein-equivalent concentration above about 10 nM; inconclusive = between about 1.1 nM and that limit; inactive = weaker than that. The full list was thinned out, with actives kept by preference. Some structures have more than one record in an assay (separate samples or runs), and their calls can disagree.

The text below walks through data of PubChem BioAssay AID593 (National Center for Advancing Translational Sciences (NCATS), 2007).

The nature of the assay: qHTS Assay for Spectroscopic Profiling in Fluorescein Spectral Region. To be noted: Compound autofluorescence, 480/540 nm; max fluorescein-equivalent concentration: stronger effect = higher value; outcome: fluorescein-equivalent. An excerpt: NIH Molecular Libraries Screening Centers Network [MLSCN]
NIH Chemical Genomics Center [NCGC]
Occasionally, the artifactual effect may originate from the compound's own spectral or other biophysical properties which generally tend to track its assay concentration. Pre-screening/profiling the library with respect to the compounds' spectral properties should help one exclude false positives early on. While the most informative fluorescent profiling data set is obtained by performing a full excitation and emission scan of each well by using a monochromator-based plate reader, such an approach is practical only on a very limited scale as scanning each well requires long time. An alternative approach, applied here, is to perform plate reader scans using selected excitation and emission wavelength pairs to generate a multidimensional relational database that correlates compound concentration and the respective relative fluorescence intensity at a given wavelength set. A standard curve of fluorescein present on each plate as six-point concentration series, was used to compute a normalized fluorescence response, termed dye-equivalent concentration, for each compound at each concentration.
NCGC Assay Protocol Summary:
100 mM Tris buffer, pH 8.0
The wells in columns 1 through 4 of a Kalypsys polypropylene 1536-well compound plate were filled with standard solutions of fluorophore corresponding to the spectral region of interest. Solutions of Fluorescein were placed in the following wells: Q1, R1: 3 mM, Q2, R2: 300 uM, Q3, R3: 30 uM, Q4, R4: zero (DMSO), S1, T1: 3 uM, S2, T2: 900 nM, S3, T3: 300 nM, S4, T4: zero (DMSO).
Six uL of buffer were dispensed to 1536-well Greiner black plates. Compounds and dye standards (23 nL) were transferred via Kalypsys PinTool. The plates were incubated for 15 min at room temperature, and then read on ViewLux (Perkin-Elmer) High-throughput CCD imager using 480 nm and 540 nm excitation and emission filter set.
Keywords: NIH Roadmap, MLSCN, MLI, MLSMR, qHTS, NCGC, Fluorescein, Fluorescent Profiling.
Take `CCc1ccc(CCC(=O)Nc2ccc(S(N)(=O)=O)cc2)o1`: the max fluorescein-equivalent concentration entry was “inactive”. On the same count and under the same terms, the same measure for `CS(=O)(=O)N1CCC2(CCN(c3ccncc3)CC2)CC1`: “inactive”. Same read-out and setting: then `CN1CCN(c2ccc(NC(=O)COc3ccc(Cl)cc3Cl)cc2)CC1`, with “inactive”; and `Cc1ccc(S(=O)(=O)C(C#N)c2nc3ccccc3nc2N2CCCC2)cc1C` (configuration not stated), with 14 nM (active). Turning to `COc1ccccc1CNc1nc(-c2c(C)noc2C)nc2ccccc12`, the max fluorescein-equivalent concentration entry is “inactive”. Still for that read-out and setting: the same measure for `CC(=O)c1cc2c(cc1N)OCO2`: “inactive”; for `COC(=O)c1ccc(NC(=O)CSc2nnc(-c3ccncc3)n2C)cc1`: “inactive”. Still for that read-out and setting: the same measure for `COc1ccc(N2CCN(C(=O)CSc3nc4cc(OC)c(OC)cc4cc3C#N)CC2)cc1`: “inactive”; for `CCOC(=O)c1cc2occc2n1CC(=O)NC1CCC(C)CC1` (configuration not stated): “inactive”.

As for `COCCn1c(=O)c(-c2cccc(F)c2)nc2cncnc21`, the max fluorescein-equivalent concentration result is “inactive”. The same measure, in the same setting: then `C[C@]1(O)CC[C@H]2[C@H]3CC=C4N5CCN=C5CC[C@@]4(C)[C@H]3CC[C@@]21C`, with “inactive”; and `CCn1c(COc2cccc(OC)c2)nnc1SCC(=O)N1CCOCC1`, with “inactive”. For the molecule `O=c1[nH]nc(Cc2ccccn2)c2ccccc12`, the max fluorescein-equivalent concentration entry was “inactive”. With `COc1cc(NS(=O)(=O)c2ccc(NC(C)=O)cc2)cc(OC)c1`, the max fluorescein-equivalent concentration entry is “inactive”. On the same count and under the same terms, the same measure for `CN1CCN(Cc2nc3c(c(=O)n(C)c(=O)n3C)n2Cc2cccc3ccccc23)CC1`: “inactive”.

In the case of `COc1ccc(OC)c(S(=O)(=O)Nc2ccccc2F)c1`, the max fluorescein-equivalent concentration result was “inactive”. On the same count and under the same terms, the same measure for `COc1cccc(Cn2c(=O)c(CCc3ccccc3)nc3cnc(N(C)C)nc32)c1`: “inactive”; for `C/C=C1\C(=O)C[C@@H]2[C@@H]3CCC4=CC(=O)CC[C@@]4(C)[C@H]3CC[C@@]12C`: “inactive”.

Regarding `O=c1[nH]nc(CSCc2ccccc2Cl)[nH]1`, the max fluorescein-equivalent concentration entry is “inactive”. As for `O=c1cc(-c2ccc(O)c(O)c2)oc2cccc(O)c12`, the max fluorescein-equivalent concentration result was “inactive”.

On to `COCCn1c(=O)c(C)nc2cnc(N(C)C)nc21`, for which the max fluorescein-equivalent concentration result was “inactive”.

On to `C=C(C)Cn1c(SCC(=O)NCc2ccco2)nc2sc3c(c2c1=O)CCC3`, for which the max fluorescein-equivalent concentration entry was “inactive”.

In the case of `Cc1ccc2nc(NCCCNC(=O)c3cnccn3)c(C#N)cc2c1`, the max fluorescein-equivalent concentration result is “inactive”.

Take `CCCn1c(=O)c2[nH]c(C3CCCC3)nc2n(CCC)c1=O`: the max fluorescein-equivalent concentration is 11 nM (active) and the outcome was inactive. In the case of `CCOc1ccc(NS(=O)(=O)c2ccc(OCC(=O)NCCCOC)cc2)cc1`, the max fluorescein-equivalent concentration entry was “inactive”. Same read-out and setting: the same measure for `COc1ccc2nc(N3CCCC(O)C3)c(C#N)cc2c1` (configuration not stated): 16 nM (active). Still for that read-out and setting: the same measure for `CC(C)NC(=O)N1CC[C@@]2(CCCN(C(=O)c3ccco3)C2)C1`: “inactive”. Regarding `Cc1ccc(C(=O)NCC(=O)O)cc1S(=O)(=O)N1CCCCC1`, the max fluorescein-equivalent concentration entry is “inactive”. On the same count and under the same terms, then `Cc1ccc(C)c(NC(=O)C2CC(=O)N(C(C)C)C2)c1` (configuration not stated), with “inactive”; and `CC(=NC1CCN(Cc2ccccc2)CC1)c1c(O)[nH]c(=O)[nH]c1=O`, with “inactive”; and `CCON=C1C(C)(C)C(C)(C)C(C)(C)C1(C)C`, with “inactive”. On the same count and under the same terms, the same measure for `Cc1ccsc1C(=O)OCC(=O)c1cc2ccccc2o1`: “inactive”.

As to `CN1C(=O)C[C@H](c2ccccc2)C1=O`, the max fluorescein-equivalent concentration entry is “inactive”. In the case of `Cc1cccn2c(=O)c3cc(C#N)c(=NC(=O)c4cccnc4)n(CC4CCCO4)c3nc12` (configuration not stated), the max fluorescein-equivalent concentration is 18 nM (active). On the same count and under the same terms, then `Cc1ccccc1-c1nc(N(C)Cc2ccco2)c2ccccc2n1`, with “inactive”. As to `COc1ccc(OC)c([C@H](O)CNC(=O)CN)c1`, the max fluorescein-equivalent concentration result was “inactive”. Same read-out and setting: then `COCCn1nnnc1C(c1ccccc1Cl)N1CCN(c2ccccc2OC)CC1` (configuration not stated), with “inactive”. Still for that read-out and setting: then `c1ccc(CSCCc2ccncc2)cc1`, with “inactive”; and `CCCn1c(SCC(=O)c2ccc3c(c2)OCCO3)nnc1C(C)C`, with “inactive”. Turning to `CCCn1c(SCC(=O)Nc2cccc(C(=O)OCC)c2)nnc1-c1ccoc1C`, the max fluorescein-equivalent concentration entry was “inactive”.

On to `CCOC(=O)c1cc2sccc2n1Cc1ccc(C#N)cc1`, for which the max fluorescein-equivalent concentration entry is “inactive”. Same read-out and setting: the same measure for `Cc1ccc(CC2CC(=O)N(c3ccc4c(c3)OCCO4)C2=O)cc1` (configuration not stated): “inactive”. Turning to `C=CCn1c(C)cc(C(=O)CN2C(=O)c3ccccc3C2=O)c1C`, the max fluorescein-equivalent concentration entry is “inactive”. `CCN(CC)S(=O)(=O)c1cccc(C(=O)Nc2cc(C)nn2-c2nc(C)cc(C)n2)c1`: the max fluorescein-equivalent concentration result is “inactive”.

Take `O=c1[nH]c(=O)c2nc3ccccc3nc2[nH]1`: the max fluorescein-equivalent concentration was 62 nM (active).

As for `O=C(c1ccco1)N1CCC2(CC1)CCN(c1ncccn1)CC2`, the max fluorescein-equivalent concentration entry was “inactive”. On the same count and under the same terms, then `CCOc1ccccc1Nc1nnc(SCC(=O)Nc2cc(C)on2)s1`, with “inactive”; and `CC(=O)c1ccc(NC(=O)N[C@@H](Cc2ccccc2)C(=O)O)cc1`, with “inactive”.

For the molecule `CCOC(=O)c1sc(NC(=O)c2cc(S(=O)(=O)N3CCOCC3)ccc2C)nc1C`, the max fluorescein-equivalent concentration entry was “inactive”. Still for that read-out and setting: the same measure for `O=C(O)C1CC=C(Cl)CC1C(=O)NCc1ccccc1` (configuration not stated): “inactive”; for `CCNc1ncc2ncc(=O)n(Cc3cccc(OC)c3)c2n1`: “inactive”; for `Oc1c(Br)cc(CN(Cc2cc(Br)c(O)c(Br)c2)C2CCCCC2)cc1Br`: “inactive”. Turning to `COc1ccc2[nH]c3cc4c(=O)c5cc(OC)ccc5[nH]c4cc3c(=O)c2c1`, the max fluorescein-equivalent concentration entry is “inactive”. Still for that read-out and setting: then `Cc1cc(C)c2[nH]c(=O)c(C(c3nnnn3Cc3ccc4c(c3)OCO4)N3CCCC3)cc2c1` (configuration not stated), with “inactive”; and `O=C(COc1cccc(-n2cnnn2)c1)NCCC1=CCCCC1`, with “inactive”; and `CC(=O)N1CCN(c2ccc(NCc3ccc(C(C)C)cc3)cc2)CC1`, with “inactive”.
